Compound activity deposited in PubChem by several laboratories.
EP2 mod – modulates human prostaglandin E2 receptor EP2 signaling. induction, % at 25 µM. AID 940. 260,000 compounds, 0.83% hits. EP2-expressing cells, cAMP HTRF FRET, PGE2 co-stimulation;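 active means compounds whose cAMP rise, as percent of the full-agonist control response, exceeds 60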;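 further: rat C6 glioma line stably carrying human EP2 under a CMV promoter; the protocol text gives 20 µM as final concentration; 100% = response of wells given 1 µM PGE2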
Target sequence (P43116 whole entry, looked up): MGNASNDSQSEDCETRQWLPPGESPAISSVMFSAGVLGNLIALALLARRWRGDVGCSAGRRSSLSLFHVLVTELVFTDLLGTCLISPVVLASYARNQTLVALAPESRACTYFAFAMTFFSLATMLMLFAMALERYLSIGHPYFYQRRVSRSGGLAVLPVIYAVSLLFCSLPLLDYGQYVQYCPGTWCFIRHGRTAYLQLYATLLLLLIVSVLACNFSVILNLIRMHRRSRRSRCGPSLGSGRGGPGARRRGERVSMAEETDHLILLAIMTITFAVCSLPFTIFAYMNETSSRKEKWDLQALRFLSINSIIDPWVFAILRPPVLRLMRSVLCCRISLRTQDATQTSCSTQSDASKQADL
EP2 antag – inhibitors of human EP2 prostaglandin E2 receptor | inhibition, % at 25 µM | C6 glioma cells expressing human EP2, cAMP TR-FRET; cells stimulated with saturating PGE2 | 260,000 compounds, 0.52% hits;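 active means percent inhibition above 40 after rounding to a whole number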;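 further: rat C6 glioma host cells with rolipram phosphodiesterase inhibitor present; the protocol text gives 20 µM as final concentration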
S1P3 antag – blocks the human S1P3 receptor | Q99500 | CHO S1P3 NFAT-BLA reporter, FRET fluorescence, antagonist mode | AID 485 | 170,000 compounds, 0.27% hits | inhibition, % at 4.98 µM;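 active means inhibition above the plate cutoff, the mean inhibition of test wells on that plate plus 3 SD, cut at about 28% in these data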;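 further: cells challenged with S1P at its EC80 of 0.8 µM; blue over green emission ratio from cleaved BLA substrate after 4 h stimulation; 0% = S1P-stimulated wells and 100% = unstimulated DMSO-only wells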
Cl transport mod – KCC2 (human) Cl- transport modulation | Q9H2X9 | KCC2 cells, thallium flux FluoZin-2 fluorescence | B-score of Tl+ flux slope (higher = more flux/activation; lower = inhibition) at 10 µM | 190,000 compounds, 2.2% hits | AID 1456;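 active means thallium flux slope and its plate-corrected score both differing from the plate sample mean at a set confidence after two filtering rounds, in either direction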;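 further: slope of fluorescence scaled to starting intensity during 10 to 20 s after thallium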
KCC2 secondary – KCC2 (human) modulation, secondary assay; HEK293-KCC2, thallium flux, FluoZin2 fluorescence; hits give high values; shares compounds with Cl transport mod; 3,700 compounds, 15% hits; normalised thallium flux (F/F0 slope) at 10 µM;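 active means thallium flux slope above the same plate's solvent-only control mean plus 3 SD; inconclusive means the two replicate wells disagree; inactive means no significant difference from solvent-only control wells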
KCC2 bumet counter – thallium flux despite bumetanide block in KCC2 cells, secondary assay 3 | HEK293-KCC2 + bumetanide/ouabain, thallium flux FluoZin2; hits give high values | 3,700 compounds, 49% hits | shares compounds with Cl transport mod | normalized thallium flux at 10 µM;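 active means thallium entry rate above the same plate's blocked-transporter control wells by more than 3 SD; inconclusive means the two repeat wells disagree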;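 further: raw slope of fluorescence over initial fluorescence between 10 and 20 s after thallium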
KCC2 secondary2 – KCC2 (human) modulation, second secondary assay; shares compounds with Cl transport mod; HEK293-KCC2, thallium flux FluoZin2 fluorescence; actives lie on both sides; F/F0 rise rate, 10–20 s post-thallium; normalized thallium flux at 10 µM; 3,700 compounds, 23% hits; AID 1715;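 active means thallium flux slope more than 3 SD above or below the plate's solvent-only control mean, mostly below; inconclusive means the two repeat wells disagreed; inactive means no significant shift from solvent-only controls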;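 further: raw slope with 0.1% DMSO as baseline and bumetanide as block control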
HEK293 Tl flux – acts in parental HEK cells, KCC2 counter-screen; shares compounds with Cl transport mod; HEK293 parental cells, thallium flux FluoZin2, ouabain; baseline-ratio fluorescence slope, 10–20 s after thallium; thallium flux rate (normalised fluorescence) at 10 µM; 3,700 compounds, 46% hits; AID 1716;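 active means thallium flux rate significantly above the same plate's solvent-only control wells, beyond their mean plus 3 SD; inconclusive means the two replicate wells gave conflicting results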
KCC2 ouabain – KCC2 (human) modulation, ouabain retest; shares compounds with Cl transport mod; HEK293-KCC2, thallium flux FluoZin2 fluorescence; bidirectional: low = inhibitor, high = activator; raw Tl+ flux slope (below DMSO = inhibition, above = activation) at 10 µM; 3,700 compounds, 48% hits; AID 1717;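 active means thallium flux slope beyond 3 SD from same-plate DMSO control mean in most replicates, usually higher, sometimes lower; inconclusive means repeat tests gave conflicting results; inactive means no significant difference from controls in most replicates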;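 further: slope of initial-normalized fluorescence between seconds 10 and 20 after thallium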
HEK293 Tl flux2 – counter-screen for KCC2 modulators: effect in parental HEK293 cells | thallium flux FluoZin-2 fluorescence slope | 3,700 compounds, 33% hits | thallium flux slope at 10 µM | shares compounds with Cl transport mod;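 active means thallium flux slope above the same plate's solvent-control mean plus 3 SD in both duplicate wells; inconclusive means duplicate wells that disagreed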;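 further: run without ouabain in cells lacking the KCC2 cotransporter; slope of fluorescence scaled to its starting value between 10 and 20 s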
* hit, by the source's call; ? = inconclusive; . = no result shown. Rows were chosen to be rich in hits. Some 3.1% of all compounds tested hit in one or more screens of this group.

SMILES | EP2 mod | EP2 antag | S1P3 antag | Cl transport mod | KCC2 secondary | KCC2 bumet counter | KCC2 secondary2 | HEK293 Tl flux | KCC2 ouabain | HEK293 Tl flux2
O=C(CCn1c(=O)c2ccccc2n(Cc2cccc([N+](=O)[O-])c2)c1=O)N1CCc2ccccc2C1 | 35.5 | 11.7 | -6.7 | -3.13* | 0.00683 | 0.00466 | 0.0338 | 0.00671 | 0.0178* | 0.0109
Cc1ccc2nc3c(cc(C(=O)NCCc4ccccc4)c(=N)n3C(C)C)c(=O)n2c1 | -12.2 | 9.2 | . | . | . | . | . | . | . | .
CC(=O)c1ccccc1OCC(O)Cn1ccnc1C (configuration not stated) | -10.6 | 6.2 | . | . | . | . | . | . | . | .
Cc1ccccc1Cn1c(C(=O)OC(C)C)cc2c1ccn2C | 53.4 | 2.3 | . | 0.278 | . | . | . | . | . | .
CN1C(=S)SC(C)(C)C1NO (configuration not stated) | 19.7 | 2.4 | 19.1 | -4.66* | 0.00842 | 0.00454 | 0.0315 | 0.00752 | 0.0208 | 0.0112
Cc1ccc(NC2=C/C(=N/S(=O)(=O)c3cccs3)c3ccccc3C2=O)cc1C | 4.2 | 6.6 | -18.2 | 0.212 | . | . | . | . | . | .
CC(C)c1nc2sc3c(=O)[nH]c(=S)[nH]c3c2c2c1CCC2 | 39.9 | 13.7 | -12.4 | -7.87* | 0.0163 | 0.00626* | ? | 0.00512* | 0.0094* | ?
O=C(Nc1nc2c(Br)cc(Br)cc2c(=O)s1)C1CCC1 | 38.3 | 12.8 | 7.7 | 9.9* | 0.0235* | 0.0412* | 0.0344 | 0.0271* | 0.0442* | 0.0146*
COc1ccc(-c2nnc(SCc3ncc(-c4ccccc4)o3)o2)cc1 | -12.0 | 8.6 | -7.3 | -2.98* | 0.00685 | 0.00473 | ? | 0.0066 | 0.018 | 0.0104
C1=CC2CC1CC2CN1CCN(C2CCN(Cc3ccccc3)CC2)CC1 (configuration not stated) | -40.4 | 3.3 | . | . | . | . | . | . | . | .
CC1=Nc2ccccc2/C1=C/c1sc(=N)n(-c2nccs2)c1O | -5.4 | 7.0 | . | -3.57* | 0.00622 | 0.000516* | 0.0198* | 0.00489* | 0.00973* | 0.00711*
CC(=O)O[C@H]1C[C@@H](OC(C)=O)C(C)(C)C2CC(=O)[C@]3(C)C(CC[C@@]4(C)[C@H](c5ccoc5)OC(=O)[C@H]5O[C@]543)[C@]21C (some centres not stated) | 28.7 | 9.8 | . | . | . | . | . | . | . | .
COc1cccc2sc(Nc3nnc(-c4ccccc4Cl)o3)nc12 | -9.9 | 14.4 | 12.7 | 79.6* | 0.0439* | 0.129* | 0.0994* | ? | 0.103* | 0.113*
CCn1c2cc(C)sc2c2cnn(CC(=O)C(C)(C)C)c(=O)c21 | -11.1 | . | . | . | . | . | . | . | . | .
Cc1cc(S(=O)(=O)N2CCC(C(N)=O)CC2)ccc1-n1cnnn1 | 4.7 | 4.5 | . | . | . | . | . | . | . | .
CN1/C(=C\C(=O)COc2ccc3c(c2)OCO3)C(C)(C)c2ccccc21 | -6.0 | . | 11.6 | -3.99* | 0.00827 | 0.00465 | 0.0248* | 0.00642 | ? | 0.00999
O=C1NC[C@@H](Cc2cccc3ccccc23)N(CCc2cc(C(F)(F)F)cc(C(F)(F)F)c2)C1=O | 27.5 | 7.3 | . | -3.95* | 0.00583 | 0.00451 | 0.0248* | 0.00711 | 0.0158 | 0.00968
CCOP(=O)(OCC)c1nc(Cc2ccccc2)oc1NCc1ccccc1 | 3.2 | 18.8 | 3.4 | -1.43 | . | . | . | . | . | .
CC(C)NC(=O)c1onc(CSc2ccc(Cl)cc2)c1C(=O)NC(C)C | -23.8 | 4.6 | . | 2.39* | 0.0066 | 0.00453 | 0.0272 | 0.00717 | 0.017 | 0.0101
Cn1cc(S(=O)(=O)N2CCN(c3ccccc3)CC2)c(=O)n(C)c1=O | -6.9 | 8.2 | . | -0.0141 | . | . | . | . | . | .
Cc1cc(-c2cncnc2C2CCCN(C(=O)c3c(C)noc3C)C2)on1 (configuration not stated) | -5.5 | . | . | . | . | . | . | . | . | .
